Results as given in PubChem BioAssay AID1345085 (National Center for Advancing Translational Sciences (NCATS), 2018).
Inconclusive results are not listed. Calls of active or inactive are those of the source. The call rests on the fitted dose curve; in most records, active means well fitted cell-killing curve with a large enough effect; inconclusive means small, poorly fitted or top-dose-only effect, or effect the other way; inactive means no such curve, though single readings can be large or run the other way. *1 amine or outer side, *2 acyl side, *3 side chain or, on linkers, in order; H or OH if unused. Where a SMILES comes first, the peptide text is derived from it. Bridges are numbered along the chain shown (N, C = ends). Roman numbers before positions name the chains, in order. [ ]: non-standard residue; d: D form. Actinocin(9to1) = Cc1c2oc3c(C)ccc(C(=O)[*:1])c3nc-2c(C(=O)[*:2])c(N)c1=O; NMeV = CN[C@H](C(=O)O)C(C)C; Sar = CNCC(=O)O

Tested on: PA-1
Assay: Confirmatory qHTS for gynecologic anti-cancer compounds from libraries of approved drugs and bioactive compounds; further: nearly all actives have a fitted effect of over 55% in size
Settings: gynecologic cancer cell panel viability, ATPlite luminescence, 48 h; series mostly up to 57.6 µM
In short: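 1,000 cells/well; 16 h pre-incubation 37 C, 5% CO2; pin-transferred cpd in DMSO, 11 conc (1:3), 57.5 uM–0.977 nM; 48 h; ATPlite, 15 min RT; luminescence → IC50.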
Potency means the concentration at half of the fitted maximal effect.

Row | Compound | Potency
1 | CC(=O)O[C@H]1C(=O)[C@@]2(C)[C@H]([C@H](OC(=O)c3ccccc3)[C@]3(O)C[C@H](OC(=O)[C@H](O)[C@@H](NC(=O)c4ccccc4)c4ccccc4)C(C)=C1C3(C)C)[C@]1(OC(C)=O)CO[C@@H]1C[C@@H]2O | 0.0092 µM (active)
2 | C=CC(=O)Nc1cc2c(Nc3ccc(F)c(Cl)c3)ncnc2cc1OCCCN1CCOCC1 | 30.6 µM (active)
3 | C[C@]12CCC(=O)C=C1[C@@H]1C[C@@H]1[C@H]1[C@@H]3[C@@H]4C[C@@H]4[C@@]4(CCC(=O)O4)[C@@]3(C)CC[C@@H]12 | inactive
4 | Nc1nc(Cl)nc2c1ncn2C1OC(CO)C(O)C1F (stereo not given) | 0.685 µM (active)
5 | CCCCc1oc2ccc(NS(C)(=O)=O)cc2c1C(=O)c1ccc(OCCCN(CCCC)CCCC)cc1 | 27.3 µM (active)
6 | Cc1cnc(Nc2cccc(CN3CCOCC3)c2)nc1Nc1cccc(S(=O)(=O)NC(C)(C)C)c1 | 3.85 µM (active)
7 | O=c1[nH]c(=O)n([C@H]2C[C@H](O)[C@@H](CO)O2)cc1F | 0.109 µM (active)
8 | O=c1[nH]c(=O)n([C@H]2C[C@H](O)[C@@H](CO)O2)cc1C(F)(F)F | 1.93 µM (active)
9 | CCC1C(=O)N(C)c2cnc(Nc3ccc(C(=O)NC4CCN(C)CC4)cc3OC)nc2N1C1CCCC1 (stereo not given) | 0.0432 µM (active)
10 | O=C(NOCC1CC1)c1ccc(F)c(F)c1Nc1ccc(I)cc1Cl | 8.63 µM (active)
11 | COc1ccc2c(c1)c(CC(=O)O)c(C)n2C(=O)c1ccc(Cl)cc1 | 27.3 µM (active)
12 | O=C1N(c2ccccc2)c2ccccc2C1(Cc1ccncc1)Cc1ccncc1 | inactive
13 | O=C1NC(=O)C(c2cnc3ccccn23)=C1c1cn2c3c(cccc13)CN(C(=O)N1CCOCC1)CC2 | 10.9 µM (active)
14 | Cc1cc(Nc2cc(N3CCN(C)CC3)nc(Sc3ccc(NC(=O)C4CC4)cc3)n2)n[nH]1 | 2.17 µM (active)
15 | Cc1nc(NC(=O)N2CCCC2C(N)=O)sc1-c1csc(C(C)(C)C)n1 (stereo not given) | 27.3 µM (active)
16 | CN(C)CC/C=C1\c2ccccc2COc2ccccc21 | inactive
17 | COc1cc(N2CCC(N(C)C)CC2)ccc1Nc1ncc(Cl)c(Nc2ccccc2P(C)(C)=O)n1 | 6.11 µM (active)
18 | COc1cc(-c2nn(C3CCC(N4CCN(C(C)=O)CC4)CC3)c3ncnc(N)c23)ccc1NC(=O)c1cc2ccccc2n1C (stereo not given) | 30.6 µM (active)
19 | Cn1cc(-c2[nH]c3cc(NC(=O)[C@H](N)C4CCCCC4)cc4c3c2C=NNC4=O)cn1 | 8.63 µM (active)
20 | Cc1cnc(Nc2ccc(OCCN3CCCC3)cc2)nc1Nc1cccc(S(=O)(=O)NC(C)(C)C)c1 | 4.32 µM (active)
21 | Nc1ccccc1NC(=O)c1ccc(CNC(=O)OCc2cccnc2)cc1 | 1.53 µM (active)
22 | COc1c(C)c2c(c(O)c1C/C=C(\C)CCC(=O)OCCN1CCOCC1)C(=O)OC2 | 0.485 µM (active)
23 | COc1cccc2c1C(=O)c1c(O)c3c(c(O)c1C2=O)C[C@@](O)(C(=O)CO)C[C@@H]3O[C@H]1C[C@H](N)[C@H](O)[C@H](C)O1 | 0.432 µM (active)
24 | Cc1c2oc3c(C)ccc(C(=O)N[C@@H]4C(=O)N[C@H](C(C)C)C(=O)N5CCC[C@H]5C(=O)N(C)CC(=O)N(C)[C@@H](C(C)C)C(=O)O[C@@H]4C)c3nc-2c(C(=O)N[C@@H]2C(=O)N[C@H](C(C)C)C(=O)N3CCC[C@H]3C(=O)N(C)CC(=O)N(C)[C@@H](C(C)C)C(=O)O[C@@H]2C)c(N)c1=O (I: T[dV]P[Sar][NMeV] / II: T[dV]P[Sar][NMeV]; ester I:1-I:C, II:1-II:C; linker I:N-II:N via Actinocin(9to1)) | 0.0968 µM (active)
25 | CCc1c2c(nc3ccc(OC(=O)N4CCC(N5CCCCC5)CC4)cc13)-c1cc3c(c(=O)n1C2)COC(=O)[C@]3(O)CC | 7.69 µM (active)
26 | CCN(CC)CCCC(C)Nc1c2ccc(Cl)cc2nc2ccc(OC)cc12 (stereo not given) | 27.3 µM (active)
27 | O=C(CCCCCCNC(=O)c1cnc(N(c2ccccc2)c2ccccc2)nc1)NO | 3.06 µM (active)
28 | COc1ccc(-c2nc3ccc(C4=NNC(=O)CC4C)cc3[nH]2)cc1 (stereo not given) | 21.7 µM (active)
29 | Cc1cc(SCc2sc(-c3ccc(C(F)(F)F)cc3)nc2C)ccc1OCC(=O)O | inactive
30 | NCCOc1cc(C(=O)Nc2cc(OCCN)c3ccccc3n2)nc(C(=O)Nc2cc(OCCN)c3ccccc3n2)c1 | 19.3 µM (active)
